# Measured values taken from PubChem BioAssay AID1159580 (chemical genetic matrix, 2015).
# Screen size: about 5,500 compounds; about 2,000 (36%) were called active. Not shown: some 18% with an inconclusive outcome. The list shows a part of the results. Unmarked numbers belong to inactive results. Rule as the data show it: active = normalized growth mostly below about 0.91 (no sharp cut-off); inconclusive = no clear call, values can overlap the other calls; inactive = mostly above about 0.92.
# Test: chemical genetic growth profiling, strain panel (AID 1159580);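 also: tested at 20 µM; growth read once vehicle control cultures reached saturation at 30 °C; 1 = growth at the plate median or of vehicle wells; lower values mean less growth of the strain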
# Settings: S. cerevisiae deletion strains, growth OD
# [1] = locus YDL101C, strain DUN1, stronger effect = lower value
# [2] = locus YHR030C, strain SLT2, stronger effect = lower value
# [3] = locus YDR150W, strain NUM1, stronger effect = lower value
# [4] = locus YGR078C, strain PAC10, stronger effect = lower value
# [5] = locus YJR075W, strain HOC1, stronger effect = lower value
# [6] = locus YPL241C, strain CIN2, stronger effect = lower value
smiles,measurement,setting,value
CC(C)(O)C#Cc1ccc(/C=N\Nc2ccccc2)cc1,normalized growth,"locus YAR019C, strain CDC15, stronger effect = lower value",0.966
same,normalized growth,"locus YBL105C, strain PKC1, stronger effect = lower value",0.963
same,normalized growth,"locus YBR135W, strain CKS1, stronger effect = lower value",0.952
same,normalized growth,"locus YBR136W, strain MEC1, stronger effect = lower value",0.954
same,normalized growth,"locus YBR160W, strain CDC28, stronger effect = lower value",0.954
same,normalized growth,"locus YDL017W, strain CDC7, stronger effect = lower value",0.961
same,normalized growth,"locus YDL028C, strain MPS1, stronger effect = lower value",0.952
same,normalized growth,[1],0.954
same,normalized growth,"locus YDL108W, strain KIN28, stronger effect = lower value",0.965
same,normalized growth,"locus YDL132W, strain cdc53, stronger effect = lower value",0.949
same,normalized growth,"locus YDL214C, strain PRR2, stronger effect = lower value",0.822
same,normalized growth,"locus YDR052C, strain DBF4, stronger effect = lower value",0.955
same,normalized growth,"locus YDR054C, strain cdc34, stronger effect = lower value",0.957
same,normalized growth,"locus YDR226W, strain ADK1, stronger effect = lower value",0.968
same,normalized growth,"locus YDR477W, strain SNF1, stronger effect = lower value",0.767
same,normalized growth,"locus YER123W, strain YCK3, stronger effect = lower value",0.569 (active)
same,normalized growth,"locus YER133W, strain GLC7, stronger effect = lower value",0.799
same,normalized growth,"locus YFL009W, strain cdc4, stronger effect = lower value",0.948
same,normalized growth,"locus YFL029C, strain CAK1, stronger effect = lower value",0.957
same,normalized growth,"locus YFR003C, strain YPI1, stronger effect = lower value",0.957
same,normalized growth,"locus YFR019W, strain FAB1, stronger effect = lower value",0.589 (active)
same,normalized growth,"locus YFR028C, strain CDC14, stronger effect = lower value",0.965
same,normalized growth,"locus YGR040W, strain KSS1, stronger effect = lower value",0.784
same,normalized growth,"locus YGR052W, strain FMP48, stronger effect = lower value",0.716
same,normalized growth,"locus YGR092W, strain DBF2, stronger effect = lower value",0.13 (active)
same,normalized growth,[2],0.507 (active)
same,normalized growth,"locus YHR079C, strain IRE1, stronger effect = lower value",0.585
same,normalized growth,"locus YHR082C, strain KSP1, stronger effect = lower value",0.795
same,normalized growth,"locus YHR205W, strain SCH9, stronger effect = lower value",0.88
same,normalized growth,"locus YIL147C, strain SLN1, stronger effect = lower value",0.954
same,normalized growth,"locus YJL095W, strain BCK1, stronger effect = lower value",0.497 (active)
same,normalized growth,"locus YJL128C, strain PBS2, stronger effect = lower value",0.995
same,normalized growth,"locus YJR016C, strain ILV3, stronger effect = lower value",0.948
same,normalized growth,"locus YJR066W, strain TOR1 (second series), stronger effect = lower value",0.557 (active)
same,normalized growth,"locus YJR066W, strain TOR1, stronger effect = lower value",0.644
same,normalized growth,"locus YKL048C, strain ELM1, stronger effect = lower value",0.756 (active)
same,normalized growth,"locus YKL101W, strain HSL1, stronger effect = lower value",0.78
same,normalized growth,"locus YKL193C, strain SDS22, stronger effect = lower value",0.954
same,normalized growth,"locus YKL203C, strain TOR2, stronger effect = lower value",0.831
same,normalized growth,"locus YLR113W, strain HOG1, stronger effect = lower value",0.718 (active)
same,normalized growth,"locus YLR133W, strain CKI1, stronger effect = lower value",0.798
same,normalized growth,"locus YML070W, strain DAK1, stronger effect = lower value",0.556 (active)
same,normalized growth,"locus YMR001C, strain CDC5, stronger effect = lower value",0.96
same,normalized growth,"locus YMR205C, strain PFK2 (second series), stronger effect = lower value",0.872
same,normalized growth,"locus YMR277W, strain FCP1, stronger effect = lower value",0.963
same,normalized growth,"locus YNL006W, strain LST8, stronger effect = lower value",0.954
same,normalized growth,"locus YNL020C, strain ARK1, stronger effect = lower value",0.811
same,normalized growth,"locus YNL161W, strain CBK1, stronger effect = lower value",0.954
same,normalized growth,"locus YNL183C, strain NPR1, stronger effect = lower value",0.735
same,normalized growth,"locus YNL207W, strain RIO2, stronger effect = lower value",0.958
same,normalized growth,"locus YNL222W, strain SSU72, stronger effect = lower value",0.953
same,normalized growth,"locus YNL307C, strain MCK1 (second series), stronger effect = lower value",0.41 (active)
same,normalized growth,"locus YOL078W, strain AVO1, stronger effect = lower value",0.952
same,normalized growth,"locus YOL136C, strain PFK27, stronger effect = lower value",0.614 (active)
same,normalized growth,"locus YOR061W, strain CKA2, stronger effect = lower value",0.366 (active)
same,normalized growth,"locus YOR119C, strain RIO1, stronger effect = lower value",0.799
same,normalized growth,"locus YOR231W, strain MKK1, stronger effect = lower value",0.551 (active)
same,normalized growth,"locus YOR329C, strain SCD5, stronger effect = lower value",0.955
same,normalized growth,"locus YPL031C, strain PHO85, stronger effect = lower value",0.686
same,normalized growth,"locus YPL153C, strain RAD53, stronger effect = lower value",0.565 (active)
same,normalized growth,"locus YPL204W, strain HRR25, stronger effect = lower value",0.602 (active)
same,normalized growth,"locus YPL209C, strain IPL1, stronger effect = lower value",0.959
same,normalized growth,"locus YPL256C, strain CLN2, stronger effect = lower value",0.766 (active)
same,normalized growth,"locus YPR025C, strain CCL1, stronger effect = lower value",0.948
same,normalized growth,"locus YPR106W, strain ISR1, stronger effect = lower value",0.974
same,normalized growth,"locus YPR111W, strain DBF20, stronger effect = lower value",0.968
same,normalized growth,"strain NNK1, stronger effect = lower value",0.979
same,normalized growth,"strain TSCII, stronger effect = lower value",0.951
CC(C)(O)C#Cc1ccc(/C=N\O)cc1,normalized growth,"locus YAL013W, strain DEP1, stronger effect = lower value",1.01
same,normalized growth,"locus YBR229C, strain ROT2, stronger effect = lower value",0.996
same,normalized growth,[1],0.99
same,normalized growth,"locus YDL134C, strain PPH21, stronger effect = lower value",0.981
same,normalized growth,[3],0.938
same,normalized growth,"locus YEL061C, strain CIN8, stronger effect = lower value",0.984
same,normalized growth,[4],1.03
same,normalized growth,[2],1
same,normalized growth,"locus YHR087W, strain rtc3, stronger effect = lower value",0.988
same,normalized growth,"locus YJR043C, strain POL32, stronger effect = lower value",1.02
same,normalized growth,[5],0.992
same,normalized growth,"locus YKL190W, strain CNB1, stronger effect = lower value",1
same,normalized growth,"locus YLR039C, strain RIC1, stronger effect = lower value",0.991
same,normalized growth,"locus YLR058C, strain SHM2 (second series), stronger effect = lower value",1.01
same,normalized growth,"locus YLR085C, strain ARP6, stronger effect = lower value",0.939
same,normalized growth,"locus YLR262C, strain YPT6, stronger effect = lower value",0.968
same,normalized growth,"locus YML094W, strain GIM5, stronger effect = lower value",0.975
same,normalized growth,"locus YMR219W, strain ESC1, stronger effect = lower value",0.987
same,normalized growth,"locus YMR263W, strain SAP30, stronger effect = lower value",0.962
same,normalized growth,"locus YNL128W, strain TEP1, stronger effect = lower value",0.998
same,normalized growth,"locus YNL153C, strain GIM3, stronger effect = lower value",1
same,normalized growth,"locus YNL298W, strain CLA4 (second series), stronger effect = lower value",0.977
same,normalized growth,"locus YNL322C, strain KRE1, stronger effect = lower value",0.992
same,normalized growth,"locus YNR030W, strain Alg12, stronger effect = lower value",1
same,normalized growth,"locus YPL055C, strain LGE1, stronger effect = lower value",0.936
same,normalized growth,[6],0.959
same,normalized growth,"locus YPR135W, strain CTF4, stronger effect = lower value",0.994
CN(C)CCCO[C@@H]1[C@H]2OC(C)(C)O[C@H]2O[C@@H]1C(O)CO (some centres not stated),normalized growth,"locus YAL040C, strain CLN3, stronger effect = lower value",1
same,normalized growth,"locus YCL061C, strain MRC1 (second series), stronger effect = lower value",1
same,normalized growth,[3],1
same,normalized growth,"locus YDR363W, strain ESC2, stronger effect = lower value",1
same,normalized growth,"locus YER002W, strain NOP16, stronger effect = lower value",1.02
same,normalized growth,[4],1.01
same,normalized growth,[5],1.01
same,normalized growth,"locus YNL175C, strain NOP13, stronger effect = lower value",1.01
same,normalized growth,"locus YNL197C, strain WHI3, stronger effect = lower value",1.03
same,normalized growth,"locus YNL224C, strain SQS1, stronger effect = lower value",1
same,normalized growth,"locus YOR083W, strain WHI5 (second series), stronger effect = lower value",1.01
same,normalized growth,[6],1.01
